PubChem BioAssay AID1159580 (chemical genetic matrix, 2015)
Where “and” joins values, the source holds several entries; their conditions need not be identical. Identical values can stand only once. Out of some 5,500 compounds screened, about 2,000 (36%) were called active. Roughly 18% stayed inconclusive and do not appear here. Cut-off read from the data, not from the text of the source: active = normalized growth mostly below about 0.91 (no sharp cut-off); inconclusive = no clear call, values can overlap the other calls; inactive = mostly above about 0.92. This is one part of the list.

Test: chemical genetic growth profiling, strain panel (AID 1159580);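 note: tested at 20 µM; growth read once vehicle control cultures reached saturation at 30 °C; 1 = growth at the plate median or of vehicle wells; lower values mean less growth of the strain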
Settings: S. cerevisiae deletion strains, growth OD

Measured: normalized growth

COc1ccc(C(=O)c2ccccc2)c(O)c1
active: locus YAL026C, strain drs2, stronger effect = lower value 0.74 | locus YAL030W, strain snc1, stronger effect = lower value 0.841 | locus YBL061C, strain skt5, stronger effect = lower value 0.762 | locus YBR009C, strain hhf1, stronger effect = lower value 0.789 | locus YBR023C, strain chs3, stronger effect = lower value 0.807 | locus YBR171W, strain sec66, stronger effect = lower value 0.769 | locus YBR231C, strain swc5, stronger effect = lower value 0.834 | locus YBR279W, strain paf1, stronger effect = lower value 0.854 | locus YCL011C, strain gbp2, stronger effect = lower value 0.78 | locus YCL016C, strain dcc1, stronger effect = lower value 0.792 | locus YCL061C, strain MRC1, stronger effect = lower value 0.791 | locus YCL069W, strain vba3, stronger effect = lower value 0.779 | locus YCR088W, strain abp1, stronger effect = lower value 0.833 | locus YDL005C, strain med2, stronger effect = lower value 0.903 | locus YDL035C, strain GPR1, stronger effect = lower value 0.855 | locus YDL040C, strain nat1, stronger effect = lower value 0.861 | locus YDL074C, strain BRE1, stronger effect = lower value 0.691 | locus YDL192W, strain arf1, stronger effect = lower value 0.808 | locus YDR001C, strain nth1, stronger effect = lower value 0.863 | locus YDR069C, strain doa4, stronger effect = lower value 0.879 | locus YDR101C, strain arx1, stronger effect = lower value 0.868 | locus YDR137W, strain rgp1, stronger effect = lower value 0.451 | locus YDR159W, strain sac3, stronger effect = lower value 0.671 | locus YDR162C, strain NBP2, stronger effect = lower value 0.671 | locus YDR195W, strain ref2 1.16 [resistant] | locus YDR297W, strain sur2, stronger effect = lower value 0.853 | locus YDR318W, strain mcm21, stronger effect = lower value 0.833 | locus YDR334W, strain swr1, stronger effect = lower value 0.859 | locus YDR335W, strain msn5, stronger effect = lower value 0.758 | locus YDR388W, stronger effect = lower value 0.881 | locus YDR392W, strain spt3, stronger effect = lower value 0.43 | locus YDR502C, strain sam2, stronger effect = lower value 0.804 | locus YEL003W, strain gim4, stronger effect = lower value 0.778 | locus YEL037C, strain rad23, stronger effect = lower value 0.841 | locus YEL061C, strain CIN8 (second series), stronger effect = lower value 0.813 | locus YER015W, strain faa2, stronger effect = lower value 0.752 | locus YER016W, strain bim1, stronger effect = lower value 0.862 | locus YER110C, stronger effect = lower value 0.891 | locus YER111C, strain swi4, stronger effect = lower value 0.797 | locus YER155C, strain BEM2 (second series), stronger effect = lower value 0.24 | locus YER155C, strain BEM2, stronger effect = lower value 0.926 | locus YER167W, strain BCK2, stronger effect = lower value 0.837 | locus YFR010W, strain ubp6, stronger effect = lower value 0.888 | locus YGL078C, strain dbp3, stronger effect = lower value 0.911 | locus YGL086W, strain mad1, stronger effect = lower value 0.828 | locus YGL167C, strain pmr1, stronger effect = lower value 0.772 | locus YGL173C, strain kem1, stronger effect = lower value 0.72 | locus YGL227W, strain vid30, stronger effect = lower value 0.84 | locus YGL240W, strain doc1, stronger effect = lower value 0.609 | locus YGL253W, strain hxk2, stronger effect = lower value 0.686 | locus YGR135W, strain pre9, stronger effect = lower value 0.729 | locus YGR229C, strain SMI1, stronger effect = lower value 0.558 | locus YGR252W, strain gcn5, stronger effect = lower value 0.666 | locus YHR013C, strain ard1, stronger effect = lower value 0.757 | locus YHR027C, strain rpn1, stronger effect = lower value 0.87 | locus YHR079C, strain IRE1 (second series), stronger effect = lower value 0.894 | locus YHR079C, strain IRE1, stronger effect = lower value 0.842 | locus YHR094C, strain hxt1, stronger effect = lower value 0.915 | locus YHR142W, strain chs7, stronger effect = lower value 0.541 | locus YHR200W, strain rpn10, stronger effect = lower value 0.861 | locus YIL066C, strain RNR3, stronger effect = lower value 0.827 | locus YIL125W, strain kgd1, stronger effect = lower value 0.898 | locus YIR030C, strain dcg1, stronger effect = lower value 0.906 | locus YJL092W, strain hpr5, stronger effect = lower value 0.827 | locus YJL095W, strain BCK1 (second series), stronger effect = lower value 0.703 | locus YJL095W, strain BCK1, stronger effect = lower value 0.699 and 0.86 | locus YJL115W, strain asf1, stronger effect = lower value 0.869 | locus YJL129C, strain trk1, stronger effect = lower value 0.649 | locus YJL154C, strain vps35, stronger effect = lower value 0.882 | locus YJL164C, strain tpk1, stronger effect = lower value 0.805 | locus YJL166W, strain qcr8, stronger effect = lower value 0.742 | locus YJL168C, strain set2, stronger effect = lower value 0.913
inactive: locus YAL013W, strain DEP1, stronger effect = lower value 0.914 | locus YAL021C, strain ccr4, stronger effect = lower value 0.918 | locus YBR021W, strain FUR4, stronger effect = lower value 0.975 | locus YBR229C, strain ROT2, stronger effect = lower value 0.956 | locus YCL029C, strain bik1, stronger effect = lower value 0.92 | locus YDL101C, strain DUN1, stronger effect = lower value 0.963 | locus YDL134C, strain PPH21, stronger effect = lower value 0.949 | locus YDL185W, strain tfp1, stronger effect = lower value 0.908 | locus YDR150W, strain NUM1, stronger effect = lower value 0.934 | locus YEL061C, strain CIN8, stronger effect = lower value 0.939 | locus YGL248W, strain PDE1, stronger effect = lower value 0.944 | locus YGR078C, strain PAC10, stronger effect = lower value 0.859 | locus YHR129C, strain ARP1, stronger effect = lower value 0.936 | locus YIL073C, strain SPO22, stronger effect = lower value 0.75 | locus YJL134W, strain LCB3, stronger effect = lower value 0.945 | locus YJL187C, strain SWE1 (second series), stronger effect = lower value 0.943 | locus YJR043C, strain POL32, stronger effect = lower value 0.879 | locus YJR066W, strain TOR1, stronger effect = lower value 0.835
0.755 (active) and 0.874 (inactive): locus YHR030C, strain SLT2, stronger effect = lower value
